For some assays here: Potency and affinity values are given separately.
Legend:
Set-up in all cases: scale not given: direction of the effect not stated beside the values
[1] = target: Protein translocase subunit SecA (Escherichia coli (strain K12)) (UniProt P10408); assay: Assay to Identify E. coli SecA ATPase Inhibitors; type: functional; settings: 30 µM
[2] = target: T1, Ubiquitin-activating enzyme e1, putative (Leishmania donovani (strain BPK282A1)) (UniProt E9BSI1); assay: Leishmania donovani Ubiquitin Activating Enzyme (LdE1); type: functional; settings: 30 µM
T1 sequence (whole entry): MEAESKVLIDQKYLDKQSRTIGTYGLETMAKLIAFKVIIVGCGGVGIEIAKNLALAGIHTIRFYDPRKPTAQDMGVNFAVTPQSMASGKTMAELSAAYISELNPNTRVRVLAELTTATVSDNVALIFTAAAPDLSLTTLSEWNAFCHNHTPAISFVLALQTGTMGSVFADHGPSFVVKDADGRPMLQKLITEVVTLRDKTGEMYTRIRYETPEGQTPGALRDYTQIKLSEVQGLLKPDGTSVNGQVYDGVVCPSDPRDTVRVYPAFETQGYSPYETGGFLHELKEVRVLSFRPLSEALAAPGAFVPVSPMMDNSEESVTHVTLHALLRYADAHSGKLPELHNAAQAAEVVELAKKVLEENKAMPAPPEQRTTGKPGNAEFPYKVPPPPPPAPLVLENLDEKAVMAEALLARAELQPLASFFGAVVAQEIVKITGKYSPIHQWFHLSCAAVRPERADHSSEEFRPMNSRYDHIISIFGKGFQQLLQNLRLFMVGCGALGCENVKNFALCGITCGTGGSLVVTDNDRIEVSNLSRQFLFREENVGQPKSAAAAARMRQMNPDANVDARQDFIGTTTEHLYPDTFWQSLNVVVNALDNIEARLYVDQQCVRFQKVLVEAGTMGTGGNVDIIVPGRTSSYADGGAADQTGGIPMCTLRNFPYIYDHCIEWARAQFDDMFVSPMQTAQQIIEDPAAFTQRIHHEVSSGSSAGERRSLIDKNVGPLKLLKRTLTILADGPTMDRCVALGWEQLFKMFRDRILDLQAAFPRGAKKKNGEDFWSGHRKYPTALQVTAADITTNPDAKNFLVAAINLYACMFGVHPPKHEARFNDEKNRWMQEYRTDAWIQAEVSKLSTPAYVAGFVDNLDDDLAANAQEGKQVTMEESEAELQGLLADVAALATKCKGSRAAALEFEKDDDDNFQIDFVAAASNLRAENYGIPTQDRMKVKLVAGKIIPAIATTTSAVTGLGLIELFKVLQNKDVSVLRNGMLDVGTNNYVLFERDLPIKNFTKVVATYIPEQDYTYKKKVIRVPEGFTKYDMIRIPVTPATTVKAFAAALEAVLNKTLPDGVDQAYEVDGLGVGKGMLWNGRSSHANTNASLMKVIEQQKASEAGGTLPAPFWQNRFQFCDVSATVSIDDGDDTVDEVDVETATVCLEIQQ

[3] = target: AMP-activated protein kinase, AMPK (Homo sapiens) (UniProt P54646+O43741+P54619+Q9UGJ0+Q9Y478+Q13131+Q9UGI9); assay: AMP-dependent Kinase enzyme assay. An in vitro enzyme assay that detects ADP turnover that is directly proportional to AMPK activity. This uses naive AMPK that is activated during the assay with MK-8722; type: functional; settings: 30 µM
[4] = target: Sialic acid-binding Ig-like lectin 9 (Homo sapiens) (UniProt Q9Y336); assay: Hs-Siglec9 ALPHAscreen SOP 20170721; settings: 10 µM
Sialic acid-binding Ig-like lectin 9 (Homo sapiens), sequence (Q9Y336 whole entry): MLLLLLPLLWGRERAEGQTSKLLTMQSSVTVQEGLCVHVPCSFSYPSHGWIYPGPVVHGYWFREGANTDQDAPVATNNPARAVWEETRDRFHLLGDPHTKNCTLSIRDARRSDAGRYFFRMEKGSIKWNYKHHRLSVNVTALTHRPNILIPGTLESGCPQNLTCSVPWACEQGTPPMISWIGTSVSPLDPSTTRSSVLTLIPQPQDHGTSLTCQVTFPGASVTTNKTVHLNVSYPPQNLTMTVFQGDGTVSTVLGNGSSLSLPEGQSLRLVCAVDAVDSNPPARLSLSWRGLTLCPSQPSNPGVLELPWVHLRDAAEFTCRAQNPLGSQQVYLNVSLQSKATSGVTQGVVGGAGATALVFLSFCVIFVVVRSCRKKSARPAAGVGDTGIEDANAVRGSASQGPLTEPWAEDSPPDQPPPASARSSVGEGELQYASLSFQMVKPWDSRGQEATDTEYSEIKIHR

[5] = tested on: Trypanosoma cruzi; assay: Trypanosoma cruzi phosphomannomutase and mannose-1-phosphate guanylyltransferase assay; type: functional; settings: 10 µM
[6] = target: T2, Arginase-2, mitochondrial (Homo sapiens) (UniProt P78540); assay: in vitro enzyme assay to detect the production of urea directly proportional to the activity of Arginase II; type: functional; settings: 33.3 µM; note: in the data most compounds retested in dose-response had high values
T2 sequence (whole entry): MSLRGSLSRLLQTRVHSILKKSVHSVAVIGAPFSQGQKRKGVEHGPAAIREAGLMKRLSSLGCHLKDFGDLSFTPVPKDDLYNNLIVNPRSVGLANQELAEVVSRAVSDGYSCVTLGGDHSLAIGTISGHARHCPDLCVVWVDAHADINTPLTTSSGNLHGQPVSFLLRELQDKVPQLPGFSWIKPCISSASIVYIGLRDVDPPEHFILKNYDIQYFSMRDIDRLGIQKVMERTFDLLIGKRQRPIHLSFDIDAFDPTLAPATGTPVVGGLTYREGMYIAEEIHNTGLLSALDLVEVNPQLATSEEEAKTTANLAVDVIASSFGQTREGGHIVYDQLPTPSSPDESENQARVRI

[7] = target: T3, Proteasome subunit beta (Trypanosoma cruzi) (UniProt O96673); assay: Trypanosoma cruzi proteasome chymotrypsin-like activity (TcProtChymo) assay.; note: in the data most compounds retested in dose-response had high values; type: functional; settings: 9.37 µM
T3 sequence (whole entry): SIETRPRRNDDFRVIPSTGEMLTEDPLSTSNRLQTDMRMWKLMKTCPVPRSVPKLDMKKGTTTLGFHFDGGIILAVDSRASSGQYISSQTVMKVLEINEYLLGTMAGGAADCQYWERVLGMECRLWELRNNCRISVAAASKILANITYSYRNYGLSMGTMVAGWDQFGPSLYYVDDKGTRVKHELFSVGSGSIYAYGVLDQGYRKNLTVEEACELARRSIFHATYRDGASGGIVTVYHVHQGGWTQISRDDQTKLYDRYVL

[8] = organism: Homo sapiens; assay: To identify inhibition of the IFN signalling (Jak-Stat) pathway via expression of an eGFP reporter gene under the control of an IFN-stimulated response element (ISRE) containing MxA promoter.; type: functional; settings: 30 µM
[9] = target: T4, Tyrosyl-tRNA synthetase, putative (Trypanosoma cruzi (strain CL Brener)) (UniProt Q4DSP6); assay: Trypanosoma cruzi tyrosyl tRNA synthetase (TcYRS) _High Tyrosine SOP; type: functional; settings: 30 µM; note: in the data most compounds retested in dose-response had high values
T4 sequence (whole entry): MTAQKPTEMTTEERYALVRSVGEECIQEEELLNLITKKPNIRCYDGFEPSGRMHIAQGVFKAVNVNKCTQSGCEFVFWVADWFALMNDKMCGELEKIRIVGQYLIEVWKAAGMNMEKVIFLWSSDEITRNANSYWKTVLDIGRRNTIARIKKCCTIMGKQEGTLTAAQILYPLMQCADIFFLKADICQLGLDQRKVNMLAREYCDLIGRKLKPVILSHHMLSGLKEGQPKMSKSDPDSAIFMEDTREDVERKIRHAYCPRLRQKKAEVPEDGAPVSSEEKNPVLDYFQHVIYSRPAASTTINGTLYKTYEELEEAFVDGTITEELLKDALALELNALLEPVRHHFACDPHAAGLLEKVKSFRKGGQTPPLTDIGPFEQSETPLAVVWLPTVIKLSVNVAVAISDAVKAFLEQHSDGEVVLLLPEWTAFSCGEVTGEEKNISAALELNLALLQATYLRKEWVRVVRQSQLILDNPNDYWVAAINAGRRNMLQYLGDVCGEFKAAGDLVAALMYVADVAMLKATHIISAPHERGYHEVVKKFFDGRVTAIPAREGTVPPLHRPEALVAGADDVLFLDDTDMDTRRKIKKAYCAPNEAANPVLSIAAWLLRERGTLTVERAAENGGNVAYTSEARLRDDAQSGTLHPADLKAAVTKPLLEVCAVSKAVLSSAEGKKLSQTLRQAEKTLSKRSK

[10] = target: T4, Tyrosyl-tRNA synthetase, putative (Trypanosoma cruzi (strain CL Brener)); assay: Trypanosoma cruzi tyrosyl tRNA synthetase (TcYRS) SOP; type: functional; settings: 30 µM
[11] = target: Chromo domain-containing protein 1 (Saccharomyces cerevisiae (strain ATCC 204508 / S288c) (Baker's yeast)) (UniProt P32657); assay: ScCHD-1 Enzyme Inhibition Assay; type: functional; settings: 30 µM; note: in the data most compounds retested in dose-response had high values
Chromo domain-containing protein 1 (Saccharomyces cerevisiae (strain ATCC 204508 / S288c) (Baker's yeast)), sequence (P32657 whole entry, the tested form may be a part): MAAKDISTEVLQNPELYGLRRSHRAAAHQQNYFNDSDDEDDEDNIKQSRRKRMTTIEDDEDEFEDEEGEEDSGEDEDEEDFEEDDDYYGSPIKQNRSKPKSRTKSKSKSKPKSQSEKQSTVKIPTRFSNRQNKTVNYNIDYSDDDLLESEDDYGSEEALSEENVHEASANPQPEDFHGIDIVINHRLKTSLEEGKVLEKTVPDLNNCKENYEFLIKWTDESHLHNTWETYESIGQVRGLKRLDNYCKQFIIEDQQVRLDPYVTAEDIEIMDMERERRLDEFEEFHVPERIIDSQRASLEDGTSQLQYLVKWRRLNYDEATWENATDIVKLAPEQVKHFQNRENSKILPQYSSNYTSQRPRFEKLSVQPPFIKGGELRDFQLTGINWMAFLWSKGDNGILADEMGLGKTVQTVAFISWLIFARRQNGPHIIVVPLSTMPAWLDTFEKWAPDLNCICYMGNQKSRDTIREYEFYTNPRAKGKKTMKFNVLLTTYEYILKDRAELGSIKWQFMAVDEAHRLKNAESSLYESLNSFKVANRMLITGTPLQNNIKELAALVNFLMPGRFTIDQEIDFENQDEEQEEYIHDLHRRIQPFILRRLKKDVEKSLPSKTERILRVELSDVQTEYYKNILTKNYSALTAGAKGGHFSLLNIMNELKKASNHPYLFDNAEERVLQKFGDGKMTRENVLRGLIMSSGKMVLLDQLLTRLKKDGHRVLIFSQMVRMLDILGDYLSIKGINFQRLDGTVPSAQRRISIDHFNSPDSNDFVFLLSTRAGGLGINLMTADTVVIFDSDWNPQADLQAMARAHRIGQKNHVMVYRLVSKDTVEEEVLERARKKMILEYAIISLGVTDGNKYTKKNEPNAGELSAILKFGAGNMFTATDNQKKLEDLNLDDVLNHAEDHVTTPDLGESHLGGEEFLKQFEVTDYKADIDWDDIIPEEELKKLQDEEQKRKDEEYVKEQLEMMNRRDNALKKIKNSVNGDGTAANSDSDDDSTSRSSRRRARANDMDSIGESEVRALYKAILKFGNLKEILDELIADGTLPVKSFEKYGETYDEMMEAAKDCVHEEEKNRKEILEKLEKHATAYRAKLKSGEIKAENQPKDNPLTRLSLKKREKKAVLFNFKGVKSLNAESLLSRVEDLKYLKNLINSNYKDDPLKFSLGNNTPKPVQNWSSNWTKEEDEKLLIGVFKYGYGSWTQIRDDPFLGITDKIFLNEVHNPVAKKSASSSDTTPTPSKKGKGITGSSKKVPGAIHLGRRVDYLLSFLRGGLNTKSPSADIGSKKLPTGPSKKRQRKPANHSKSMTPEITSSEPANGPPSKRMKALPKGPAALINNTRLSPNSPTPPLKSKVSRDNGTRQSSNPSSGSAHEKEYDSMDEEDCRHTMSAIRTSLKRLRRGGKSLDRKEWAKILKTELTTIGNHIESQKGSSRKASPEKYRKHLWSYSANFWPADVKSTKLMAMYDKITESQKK

Protein translocase subunit SecA (Escherichia coli (strain K12)), sequence (P10408 whole entry): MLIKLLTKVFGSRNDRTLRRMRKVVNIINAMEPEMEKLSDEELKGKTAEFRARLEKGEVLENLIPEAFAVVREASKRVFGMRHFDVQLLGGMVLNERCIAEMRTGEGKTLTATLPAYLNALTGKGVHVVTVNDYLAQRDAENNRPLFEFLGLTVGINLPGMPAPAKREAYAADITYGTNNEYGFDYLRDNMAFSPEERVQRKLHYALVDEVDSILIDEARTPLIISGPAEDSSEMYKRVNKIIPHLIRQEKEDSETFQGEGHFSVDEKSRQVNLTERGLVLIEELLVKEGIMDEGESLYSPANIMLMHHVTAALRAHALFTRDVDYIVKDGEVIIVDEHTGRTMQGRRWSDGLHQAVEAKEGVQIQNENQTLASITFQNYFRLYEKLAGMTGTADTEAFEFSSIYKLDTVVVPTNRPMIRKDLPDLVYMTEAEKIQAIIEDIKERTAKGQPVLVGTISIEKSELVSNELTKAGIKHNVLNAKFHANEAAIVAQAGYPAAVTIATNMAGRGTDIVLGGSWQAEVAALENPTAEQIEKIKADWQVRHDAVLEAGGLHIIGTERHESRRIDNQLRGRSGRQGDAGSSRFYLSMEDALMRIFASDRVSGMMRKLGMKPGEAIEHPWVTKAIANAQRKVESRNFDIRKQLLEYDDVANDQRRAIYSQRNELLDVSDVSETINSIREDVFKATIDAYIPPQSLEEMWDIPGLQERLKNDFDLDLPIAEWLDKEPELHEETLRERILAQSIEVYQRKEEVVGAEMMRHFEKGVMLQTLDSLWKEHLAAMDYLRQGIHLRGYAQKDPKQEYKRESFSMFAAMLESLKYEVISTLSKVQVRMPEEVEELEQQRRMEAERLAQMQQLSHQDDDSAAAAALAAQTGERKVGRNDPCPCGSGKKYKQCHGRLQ

Structure (SMILES) | Percent Effect [1] [%] | Percent Effect [2] [%] | Percent Effect [3] [%] | Percent Effect [4] [%] | Percent Effect [5] [%] | Percent Effect [6] [%] | Percent Effect [7] [%] | Percent Effect [8] [%] | Percent Effect [9] [%] | Percent Effect [10] [%] | Percent Effect [11] [%]
CC(=O)NC1CCCN(C(=O)NCc2ccc(-c3ccn[nH]3)cc2)C1 (configuration not stated) | -4.57 | 21.1 | 2.99 | -2.61 | 3.83 | 0 | 12.4 | -12.3 | 8.37 | 23.5 | -8.05
COc1cccc(-c2noc(-c3ccc(NCC4CC4)nc3)n2)c1OC | -6.26 | 0 | -3.38 | 6.76 | 8.47 | 2.08 | 11 | 31.3 | 4.92 | 13.6 | -1.62
COc1ccc(-c2noc(CN3CCOCC3C)n2)cc1OC (configuration not stated) | -2.2 | 18.9 | -11.1 | 15.8 | 0.0943 | -6.81 | 8.83 | 28.9 | 5.42 | 16.1 | -11
CCn1nc(C)c2nnn(CC(=O)Nc3c(C)cccc3C)c(=O)c21 | -7.15 | 17.3 | -10.2 | -3.51 | 5.5 | -2.99 | 5.73 | 4.38 | 6.35 | 12.8 | -16.1
N#Cc1cn(C2CC2)c(=O)n(CC(O)c2ccccc2F)c1=O (configuration not stated) | -3.42 | 21.1 | -2.46 | 7.51 | 6.58 | -1.15 | 10.7 | 0.878 | 6.37 | 19.5 | -13.4
COc1c(CNCc2ccnc(N3CCCC3)c2)c(C)nn1C | -5.03 | 3.8 | -1.28 | 2.4 | 0.103 | -0.215 | -4.12 | 7.98 | 7.29 | 15.2 | -7.79
COc1ncccc1CNc1cc(N2CCCC2CO)ncn1 (configuration not stated) | -1.73 | 2.6 | -6.5 | 5.75 | 3.75 | -8.54 | 13.3 | 20.9 | 3.88 | 12.2 | -10.4
CCc1cnc(C)nc1NCCN1CCCCCC1 | -0.998 | 5.2 | -1.3 | 10.8 | -0.295 | 0 | 14.3 | 0.592 | 14 | 16.1 | -4.71
Cc1ccccc1CSc1nc(N)cc(N2CCOC(C(N)=O)C2)n1 (configuration not stated) | -5.78 | 2.7 | -2.45 | -7.55 | -4.4 | 0.248 | 10 | 22.4 | 6.45 | 11.1 | -1.13
CN1CC[C@H](c2ccccc2)[C@@H]2[C@H]1CCCCN2C(=O)c1cnccn1 | -2.95 | -4.05 | 7.03 | 1.21 | 3.75 | -5.34 | 10.8 | 3.3 | 4.3 | 3.9 | -14
O=C(O)c1nnn(Cc2cccc(C(F)(F)F)c2)c1-c1cccnc1 | 2.36 | 6.67 | 10.2 | -2.89 | -4.13 | -10.4 | 8.5 | 4 | 7.41 | 12.8 | -7.79
CC(C)NC(=O)N1CCN(C(=O)N(C)C)CC2(CC(=O)N(C)C2)C1 (configuration not stated) | -3.05 | 13.5 | -4.22 | 1.04 | 1.56 | 6.25 | 18.5 | 7.62 | 8.91 | 13.4 | -7.18
Cc1ccc(Cn2ccc(NS(C)(=O)=O)n2)cc1 | -6.83 | 5.2 | -4.69 | -0.383 | -2.46 | -5.52 | 9.32 | -2.78 | 3.23 | 13.6 | 1.11
Cc1n[nH]c(C2CN(CC(=O)NCCc3ccsc3)CCO2)n1 (configuration not stated) | -1.63 | 5.48 | -9.76 | 0.305 | -3.13 | -0.455 | 20.2 | 8.08 | 4.3 | 15 | -13.8
CN(C(=O)C1CSCN1S(=O)(=O)c1ccc(F)cc1)C1CC1 (configuration not stated) | -6.46 | 0 | -0.918 | 1.18 | -5.57 | -2.73 | 6.27 | -19.6 | 3.23 | 11.1 | 0.714
CCOC(=O)NC(CNC(=O)c1ccccn1)CC(C)C (configuration not stated) | -4.62 | 5.41 | 0.908 | -3.92 | -3.03 | 2.23 | 4.72 | -2.89 | 2.15 | 8.64 | -5.52
O=C(CC1CC1)N1CCn2cc(Cn3cncn3)nc2C1 | -2.33 | 10.4 | 4.72 | 3.11 | -4.04 | -13.6 | 10.8 | 2.39 | 3.17 | 11.5 | -6.64
NCC1Cn2nnc(-c3cccc(F)c3)c2CO1 (configuration not stated) | -1.49 | -20.8 | 2.11 | 0.572 | 8.75 | -1.38 | 7.99 | -8.6 | 3.23 | 3.7 | -4.31
COC(=O)c1ccc(N2CCN(C(=O)c3cnn(C)c3)C(C)C2)cc1 (configuration not stated) | -5.55 | 17.7 | -10.6 | 11.1 | 6.14 | -1.52 | 11.9 | 9.04 | 2.46 | 13.9 | -12.4
Cc1cc(C)n(-c2ccc(CNCc3ccc(OC(C)C)cc3)cn2)n1 | -0.648 | 13.2 | -0.778 | -0.618 | 6.01 | -3.06 | 15.5 | 20.5 | 13.2 | 19.5 | -10.2
COCCOc1ncccc1CNCc1c(C)nn(C)c1N(C)C | -1.27 | -5.41 | -15.1 | -0.788 | 1.98 | 3.61 | 0.721 | -9.31 | 2.46 | 6.17 | -18.1
CC(C)CN1C[C@H]2CCN(Cc3cccnc3)CC[C@H]2S1(=O)=O | -4.38 | 8.11 | 2.04 | -0.964 | -2.05 | -5.41 | 16.2 | 21.9 | 1.08 | 5.13 | 1
